In the library only some 5.4% were active in any assay of this set; here they are far more common.
HSF1 inh: HSF1 inhibition; activity change, negative = inhibition, % at 7.5 µM (by protocol); actives 0.77% (n = 300,000); NIH3T3-HGL HSE-luciferase, MG132-induced, luminescence 8 h; stronger effect = lower value;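 active means more than half of replicate wells show activity change below -50%, luminescence cut by over half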;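 further: luciferase reports HSF-1 transcriptional activity via heat shock element; 0% = median of DMSO wells and -100% = zero luminescence signal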
FXN GAA850 act: frataxin GAA850 promoter activation; HEK293 lucGAA850 FXN promoter luciferase reporter, 24 h; percent of 10 µM SAHA response; activation, % at 6 µM; actives 0.56% (n = 360,000); AID 540364;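 active means activation above the average of all compounds screened plus 3 SD, cutoff fixed separately per campaign, cut at about 7.5% in these data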;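 further: 0% = DMSO wells and 100% = 10 µM SAHA wells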
HSF1 activator: increases HSF-1 driven luciferase reporter signal; NIH3T3-HGL HSF-1 luciferase reporter, MG132, 8 h; 100% = twice DMSO control signal; activation, % at 9 µM; actives 1.7% (n = 300,000); AID 504408;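 active means mean replicate activation of at least 50% with a set share of replicates each reaching 50%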;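 further: 0% = median of the neutral control wells and 100% = twice that signal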
AHR activator: activators of human aryl hydrocarbon receptor; P35869; actives 2.5% (n = 320,000); activation, % at 5 µM; AHR-responsive luciferase reporter cells, luminescence; in the data active means activation above about 47%;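 further: 0% = vehicle wells and 100% = reference agonist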
NR0B1 inh: inhibitors of human orphan nuclear receptor DAX1 (NR0B1). P51843. actives 0.99% (n = 340,000). HEK293 Gal4-DAX1 luciferase reporter, luminescence. inhibition, % at 6.75 µM;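 active means inhibition above the mean over all tested compounds plus 3 SD, cut at about 4.2% in these data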;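 further: 0% = DAX1-transfected cells with DMSO and 100% = empty-vector control cells with DMSO; inhibition shows as a rise in luminescence from relieved DAX1 repression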
Target sequence (P51843 207-470 limits assumed): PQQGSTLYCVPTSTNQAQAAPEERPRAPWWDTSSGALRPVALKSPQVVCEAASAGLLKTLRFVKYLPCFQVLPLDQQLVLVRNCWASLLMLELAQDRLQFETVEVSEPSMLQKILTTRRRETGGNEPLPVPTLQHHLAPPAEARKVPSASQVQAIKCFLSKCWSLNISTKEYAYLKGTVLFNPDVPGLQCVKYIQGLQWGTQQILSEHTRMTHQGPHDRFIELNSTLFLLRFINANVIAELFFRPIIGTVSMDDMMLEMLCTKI
* hit, by the source's call; / = not tested or not shown.

SMILES	HSF1 inh	FXN GAA850 act	HSF1 activator	AHR activator	NR0B1 inh
O=C(COc1cc(F)ccc1[N+](=O)[O-])Nc1ccc2c(c1)OCO2	/	5	/	-4	0
S=C(Nc1ccccc1)Nc1ccc(Br)cc1	-21	2	-19	-1	5.7*
COc1ccc(CN(C)Cc2c(O)ccc3ccccc23)cc1	195	2	219*	17	0
NNC(=O)c1ccc([N+](=O)[O-])c(CS(=O)(=O)c2ccc(Cl)cc2)c1	28	2	57*	8	-1
COc1ccc(C(=O)Nc2ccc(Cn3ccnc3)cc2)cc1OC	-4	0	6	51*	2
CC(C)NC(=O)Nc1ccc2c(c1)C(=O)N([C@H](C)CO)C[C@H](C)[C@@H](CN(C)C(=O)Nc1ccc(C(F)(F)F)cc1)O2	/	-3	/	1	4.5*
O=C(CSc1cn(Cc2ccccc2)c2ccccc12)Nc1nccs1	45	3	65*	20	2
CC(C)CC(=O)NC(=S)Nc1cccc(NC(=O)c2ccccc2)c1	0	0	5	5	7.3*
CCOC(=O)N(Cc1ccccc1)Cc1ccc(C(=O)N[C@@H](Cc2ccccc2)C(=O)O)cc1	-6	1	-20	0	6.5*
COC(=O)C1=C(CN2CCCc3ccccc32)NC(=O)NC1c1ccc(F)cc1 (centres undefined)	-71*	-20	-74	1	-4
COc1ccccc1NC(=O)c1ccc(NC(=O)CN2CCCC2)cc1	-4	2	8	53*	1
COc1cc(NC(=O)Nc2ccc3c(c2)OCO3)cc(OC)c1OC	3	3	-1	76*	0
O=C(NCCc1ccccc1)c1noc2c1CCc1ccccc1-2	24	-1	52*	-4	1
CCC1C(=O)n2nc(-c3ccccc3)cc2N=C1C (centres undefined)	11	-1	29	51*	1
O=C(NNC(=O)c1ccc(NC(=O)c2ccccc2)cc1)c1ccccc1	-8	3	1	1	/
Oc1cccc(-c2nc3ccc4ccccc4c3c3c2CCC3)c1	37	5	59*	7	0
C=CCn1c(=NC(=O)c2cccc(N3C(=O)CCC3=O)c2)sc2cccc(OC)c21	-8	-1	-30	10	4.8*
CCCCN(CC)C(=O)c1cc2c(=O)n3cccc(C)c3nc2s1	-21	6	-40	28	-2
Cc1snc(SCC(=O)c2ccc([N+](=O)[O-])cc2)c1C#N	/	4	/	/	0
COc1ccc(CC(=O)NNc2ncnc3c2cnn3-c2ccccc2)cc1	0	4	-9	51*	0
COc1ccccc1NC(=O)c1c[nH]c2ccccc12	1	1	46	61*	4
Oc1ccc2ccccc2c1C=NNc1ccccn1	70*	0	70*	/	0
O=C(COc1ccc(Br)cc1)N1CCN(c2ncccn2)CC1	/	3	/	1	-1
COc1ccc(-n2c(C)c(C)c3c(N)ncnc32)cc1	-57*	-2	-69	1	0
Cc1ccc(C(=O)N(C)CC(=O)Nc2cccc(F)c2)cc1S(=O)(=O)N1CCCCC1	1	-2	0	2	-2
SMILES	HSF1 inh	FXN GAA850 act	HSF1 activator	AHR activator	NR0B1 inh
CN1CCN(C(=O)c2cccc(-c3cnc4cnc(-c5ccccc5Oc5ccccc5)cn34)c2)CC1	/	0	/	/	/
O=[N+]([O-])c1ccccc1N/N=C/c1ccccc1	22	1	27	7	1
S=c1nc[nH]c2c1[nH]c1ccc(Cl)cc12	-2	3	-10	25	5.1*
CCOC(=O)CCCCCC(=O)Nc1ccc2c(c1)C(=O)N([C@H](C)CO)C[C@H](C)[C@@H](CN(C)S(C)(=O)=O)OCCCC[C@@H](C)O2	/	-1	/	/	0
CS(=O)(=O)Cc1ccc(C(=O)NC2CCN(Cc3ccccc3)C2)cc1 (centres undefined)	-1	1	6	-2	4.2*
CCOc1ccc(C(=O)NCc2ccccc2)cc1Br	1	0	2	1	-1
C=CCN=c1scc(-c2ccccc2)n1/N=C/c1ccccn1	38	-5	52*	35	-1
C=CCn1c2ccccc2c2nnc(SCC(=O)O)nc21	-60*	3	-69	11	-1
c1ccc(C2=NNC(c3ccco3)=Nc3ccccc32)cc1	15	1	5	8	1
Cn1c(-c2ccc(Cl)cc2)cnc1N	/	-2	/	1	1
COc1ccc(NC(=O)CC2Nc3cccc4cccc(c34)NC2=O)cc1 (centres undefined)	7	-2	22	57*	0
CC(C)Oc1ccc(S(=O)(=O)N2CCOCC2)cc1NC(=O)C1CCCCC1	/	0	/	1	0
CCOC(=O)C1(C)CCCCCN1C(=O)c1csnn1 (centres undefined)	/	-1	/	/	/
Cc1ccccc1OCc1nc2ccccc2[nH]1	13	5	31	3	2
Nc1ccccc1SC1CC(=O)N(c2ccc3c(c2)OCO3)C1=O (centres undefined)	0	0	21	72*	/
CC(Sc1nc2ccccc2s1)C(=O)Nc1nnc(C(C)C)s1 (centres undefined)	-63*	-1	-71	6	3
CC(=O)N=c1sccn1CC(=O)c1ccc([N+](=O)[O-])cc1	14	-1	58*	-3	0
Fc1cccc(/C=N/Nc2ccc3ccccc3n2)c1	-25	3	-16	16	3
COc1cc(OC)c(NC(=O)CCc2ccccc2)cc1Cl	7	0	13	50*	-2
CCOC(=O)c1ccccc1NC(=O)Cc1ccc(S(=O)(=O)N2CCCC2)s1	/	2	/	3	-2
CC12CCC(C(N)C1=O)C2(C)C (centres undefined)	/	1	/	/	2
Cc1ccc(-c2cc(C(F)F)n3ncc(C(=O)N4CCN5CCCC5C4)c3n2)cc1 (centres undefined)	0	2	2	-1	1
Cc1cc(C)n(-c2ncccc2[N+](=O)[O-])n1	-4	-2	5	-1	0
Cc1ccc(SCc2cc(=O)[nH]c(N3CCN(Cc4ccccc4)CC3)n2)cc1	2	-1	-10	2	0
O=[N+]([O-])c1ccc(/C=C2\CCC(C3=CCCC3)=C2N2CCOCC2)cc1	39	4	61*	-3	0
